Pf Dd2 inh: inhibitors of Plasmodium falciparum Dd2 growth; P. falciparum Dd2 growth, SYBR Green, 72 h; Potency, µM (series often up to 28.9 µM), without a hit: at the top dose activity, negative = inhibition, most hits filed as inhibitors; 120,000 tested, 4.3% active; active = well fitted inhibition curve with a large enough effect;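 also: plate controls were DMSO vehicle for no effect and reference drug for full effect; nearly all actives have a fitted effect of over 65% in size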
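Readout: SYBR Green fluorescence, 485 nm excitation, 535 nm emission, after ~16 h lysis at 37C. Before that, Dd2-infected red cells (2.5% hematocrit) grew 72 h with compound, 29 uM top final concentration.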
The depositor's hits bear a star; ! = a repeat was not active; [ ] = dose if it differs, or a comment. The full list was thinned out, with hits kept by preference. Potency is read from the fitted curve at half-maximal effect.

For CC(=O)N1CCC(C(=O)NC2CCc3n[nH]c(=O)n3CC2)CC1 (stereo not given) the results were Pf Dd2 inh 77.2%.
`Cc1cn2nc(C(=O)NCc3ccc(Cl)cc3)cc2c(=O)[nH]1` gave Pf Dd2 inh 3.5%.
For Cc1ccc2c(C(=O)N3CCOCC3)cc(NC(=O)C3CCC3)cc2n1 the results were Pf Dd2 inh -3.3%.
For Cc1ccc(C(=O)N[C@H]2CO[C@H]3[C@@H]2OC[C@@H]3n2cc(CC3CCCCC3)nn2)cc1 the results were Pf Dd2 inh inactive.
`COc1ccc(C(=O)N2CCC3(C2)C(=O)N(CCc2ccccc2)c2ccccc23)cc1` (stereo not given) gave Pf Dd2 inh 8.91µM*!.
O=C(c1ccc(Br)o1)N1CC2CC(C1)[C@H]1CCCC(=O)N1C2 (stereo not given in full) was read as Pf Dd2 inh 9.6%.
C=Cc1ccc(Cn2c(C)c(CNCc3ccccc3C)c(C(=O)O)c2C)cc1 was read as Pf Dd2 inh 2.4%.
COc1ccc2nc(C[C@@H]3C[C@@H](C(C)C)[C@H](CNC(=O)COCC(=O)O)C=C3C)[nH]c2c1 was read as Pf Dd2 inh -16.2%[44.1 µM].
Screening O=C(NC[C@H]1O[C@H](Cc2cc(COc3ccccc3)on2)CC[C@@H]1O)Nc1ccc(F)cc1 returned Pf Dd2 inh -19.5%.
For O=C(c1cnc2c(c1)N(C(=O)CCc1ccccc1)CCC2)N1CCC(c2ccccc2)CC1 the results were Pf Dd2 inh 132.3%.
Screening COc1cc(NC(=O)O[C@@H]2CC[C@]3(C)C(CC[C@@H](O)[C@H]3CC(=O)N3CCCC3)[C@]2(C)CO)cc(OC)c1 (stereo not given in full) returned Pf Dd2 inh -14.4%.
Screening COCc1nnc2n1CCC(NC(=O)c1n[nH]c3ccccc13)CC2 (stereo not given) returned Pf Dd2 inh 11.9%.
`Cn1c(=O)c2c(ncn2Cc2ccc(Cl)cc2)n(C)c1=O` gave Pf Dd2 inh -7.9%.
For O=C1c2[nH]nc(-c3ccccc3O)c2C(c2cccc(OCc3ccccc3)c2)N1CCCO (stereo not given) the results were Pf Dd2 inh 11.2µM*.
O=C(Nc1ccc(Cl)cc1)c1cnn2c1NC(c1ccccc1)=CC2c1ccccc1 (stereo not given) was read as Pf Dd2 inh 3.16µM*.
For CCOc1ccc(NC(=O)CSc2cn(CCNC(=O)c3ccccc3F)c3ccccc23)cc1 the results were Pf Dd2 inh -18.1%.
`CN(Cc1cccnc1)c1nc2c(c(=O)[nH]1)CCN(CCc1ccccc1)CC2` gave Pf Dd2 inh 24.6%[5.79 µM].
For O=C(Nc1ccc(-c2nnc3n2CCCC3)cc1)c1ccc2ccccc2n1 the results were Pf Dd2 inh 1µM*.
Screening CC1=C(C(=O)Nc2ccc(C)cc2)C(c2ccc(Cl)cc2)n2nnnc2N1 (stereo not given) returned Pf Dd2 inh -26.7%.
`O=C1NCCCCCN(C(=O)NCc2ccc(F)cc2)[C@H]2CCCC[C@@H]12` gave Pf Dd2 inh -12.8%.
COc1ccc(NC(=O)c2c(NCc3cccs3)sc3c2CCC(C)C3)c(OC)c1 (stereo not given) was read as Pf Dd2 inh 10µM*.
`O=C(c1cccs1)C1CCCN(C(=O)c2ccc(N3CCCC3=O)cc2)C1` (stereo not given) gave Pf Dd2 inh -6.8%.
CC(=O)NC1(C)CCN(Cc2cccc(-c3cccc4ncccc34)c2)C1 (stereo not given) was read as Pf Dd2 inh inactive.
For COc1cccc(CC(=O)N2CC(Oc3ccc(-c4nc(-c5ccccc5)no4)cc3)C2)c1 the results were Pf Dd2 inh 11.0%[5.79 µM].
For CCOc1ccc(C(=O)Nc2ccc3c(c2)CCCN3S(=O)(=O)c2ccc(C)cc2)cc1 the results were Pf Dd2 inh -26.2%.
For COc1ccc(Cn2c(C3CCN(C(=O)c4ccsc4)CC3)n[nH]c2=O)cc1 the results were Pf Dd2 inh -20.6%.
`O=C1NCc2ccccc2CC12CCN(Cc1cc(O)ccc1[N+](=O)[O-])C2` (stereo not given) gave Pf Dd2 inh -0.4%.
`Cc1ccccc1CN1C[C@@H](CO)[C@H](c2nc(-c3ccncc3)no2)C1` gave Pf Dd2 inh -19.7%.
Screening COc1ccc(Cn2c(C(=O)O)c(CNC3CCCCC3)c3ccc(C)cc32)cc1 returned Pf Dd2 inh -18.0%.
Screening Cc1cc(C2CCCN2C(=O)c2ccn(C)n2)on1 (stereo not given) returned Pf Dd2 inh -5.6%.
For CCN(CC)C(=O)C[C@@H]1c2nc(NC(=O)c3ccc(F)cc3)sc2C[C@@H]2[C@](C)(CO)[C@H](O)CC[C@]21C the results were Pf Dd2 inh -11.7%.
O=C(COc1ccccc1)N1CCC(c2noc(-c3ccncc3)n2)C1 (stereo not given) was read as Pf Dd2 inh 16.4%[5.79 µM].
Screening O=C(Cn1cc(C(=O)c2ccco2)c2ccccc21)Nc1ccc(Br)cc1 returned Pf Dd2 inh -14.9%.
Screening CNC(=O)[C@@H]1CN(C(=O)c2cc(C)on2)C[C@H]1COC returned Pf Dd2 inh 19.3%.
`COc1ccccc1NC(=O)CC(c1cc(OC)c(OC)c(OC)c1)N1Cc2ccccc2C1=O` (stereo not given) gave Pf Dd2 inh inactive.
Cc1cc(N2CCCCC2)nc2ccc(NC(=O)/C=C/c3ccccc3OC(C)C)cc12 was read as Pf Dd2 inh 2.82µM*.
C=CCNC(=O)N[C@H]1CCN(C(=O)CSC)[C@@H]1C(=O)N[C@H](Cc1c[nH]c2ccccc12)C(N)=O was read as Pf Dd2 inh 34.4%.
For Cc1cc(C(F)(F)F)n2ncc(C(=O)N3C[C@@H](C)[C@](O)(C4CCC4)C3)c2n1 the results were Pf Dd2 inh 14.1µM*.
For Cc1cnc(C(=O)NC2C[C@H]3CC[C@@H](C2)N3C(=O)c2cnccc2C)cn1 (stereo not given in full) the results were Pf Dd2 inh 0.0%.
`COc1cc2c(C(=O)N3CCN(c4ccc(C)cc4)C(C)C3)cn(CC(C)C)c(=O)c2cc1OC` (stereo not given) gave Pf Dd2 inh 8.91µM*.
For CCN(CC)c1ncccc1CNC(=O)COC the results were Pf Dd2 inh -5.7%.
O=C(c1ccc[nH]c1=O)N1C[C@@H](COCC2CC2)[C@H](c2ccccn2)C1 was read as Pf Dd2 inh 3.0%.
`CC(=O)N[C@H]1CN(S(=O)(=O)c2ccc(C)c(F)c2)C[C@@H]1C(C)C` gave Pf Dd2 inh 4.1%.
Screening Cc1cccc(-c2ccccc2CN)c1 returned Pf Dd2 inh 10µM*.
For O=C1CCCN1CCCN1C(=O)[C@H]2CN(Cc3cccc(F)c3F)C[C@H]2C1=O the results were Pf Dd2 inh 4.7%.
For Cc1nc2ncccn2c1C(=O)N[C@H]1[C@H]2CCO[C@H]2[C@@H]1N(C)C the results were Pf Dd2 inh 6.0%.
Screening Cc1sc2ccn(CC(C)C)c(=O)c2c1C(=O)N1CCC(C)CC1 returned Pf Dd2 inh -12.4%.
`O=C(c1ccn[nH]1)N1CCC(c2noc(COc3ccc(F)cc3)n2)C1` (stereo not given) gave Pf Dd2 inh inactive.
`Cc1cnc(-c2ccncc2)n1CCNC(=O)CCC1CCCC1` gave Pf Dd2 inh -2.1%.

Compound activity: PubChem BioAssay, National Center for Advancing Translational Sciences (NCATS)
